Compound activity deposited in PubChem BioAssay by National Center for Advancing Translational Sciences (NCATS).
Rows were chosen to be rich in hits. Some 7.6% of all compounds tested hit in one or more screens of this group.
Tau filament bind: qHTS Assay for Tau Filament Binding; recombinant tau filaments, thioflavin S fluorescence, 15 h; filaments grown with octadecylsulfate alongside compound; Potency, µM (series often up to 57.1 µM); 71,000 compounds, 2% hits;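 further: actives lower thioflavin S fluorescence by blocking filaments or displacing dye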
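Assay mix: 1 uM His-tagged tau, 30 uM sodium octadecylsulfate, thioflavine S dye in HEPES/NaCl/DTT buffer. Compound is added prior to the inducer. Fluorescence after 15 h at 37 C.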
CRE Fsk mod: Cell signaling CRE-BLA (Fsk stim); 71,000 compounds, 2.5% hits; CHO CRE-bla reporter (cAMP response element driving beta-lactamase), forskolin EC10, beta-lactamase ratio; AID 662, 2007; Potency, µM (doses to about 38.2 µM), hits mostly activators; active means well fitted activation curve with a large enough effect in the signal ratio, with a control signal flat, not every such curve was filed as active; inconclusive means small, poorly fitted or top-dose-only effect, or effect the other way, or a change in a side signal; the % refers to the signal ratio
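Modulation of forskolin-driven signalling is measured in CHO cells carrying a CRE-controlled beta-lactamase reporter. Cells are stimulated with EC10 NKH 477 in the presence of titrated compound for 3 h at 37 °C, then loaded with CCF4 for 2 h at room temperature.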
ERK AVP inh: qHTS Assay for Inhibitors of the ERK Signaling Pathway using a Homogeneous Screening Assay | 72,000 compounds, 0.99% hits | Potency, µM (titrated, usually from 57.5 µM), hits mostly inhibitors | HEK293-V1b, vasopressin-stimulated pERK AlphaScreen; further: nearly all actives have a fitted effect of over 55% in size
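V1b-HEK293 cells; cpd 30 min 37C; 25 nM vasopressin 5 min; lyse 10 min; AlphaScreen beads 5 hr RT. Normalized to DMSO basal and 25 nM vasopressin; AC50 by Hill fit.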
TSHR agonist: qHTS Assay for Agonists of the Thyroid Stimulating Hormone Receptor; 73,000 compounds, 0.48% hits; HEK293-CNG-TSHR cells (CNG channel as cAMP sensor), membrane potential dye, cAMP; Potency, µM (titrated, usually from 57.1 µM), usual class: activators; Thyrotropin receptor (Homo sapiens), P16473; active means well fitted activation curve with a large enough effect in the main read-out, with a control signal flat, not every such curve was filed as active; inconclusive means small, poorly fitted or top-dose-only effect, or a change in a side signal; inactive means no such curve, though single readings can be large or run the other way; reference of the percent scale not stated here;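 further: the control signal comes from parental cells without the receptor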
Target sequence (P16473 whole entry, looked up): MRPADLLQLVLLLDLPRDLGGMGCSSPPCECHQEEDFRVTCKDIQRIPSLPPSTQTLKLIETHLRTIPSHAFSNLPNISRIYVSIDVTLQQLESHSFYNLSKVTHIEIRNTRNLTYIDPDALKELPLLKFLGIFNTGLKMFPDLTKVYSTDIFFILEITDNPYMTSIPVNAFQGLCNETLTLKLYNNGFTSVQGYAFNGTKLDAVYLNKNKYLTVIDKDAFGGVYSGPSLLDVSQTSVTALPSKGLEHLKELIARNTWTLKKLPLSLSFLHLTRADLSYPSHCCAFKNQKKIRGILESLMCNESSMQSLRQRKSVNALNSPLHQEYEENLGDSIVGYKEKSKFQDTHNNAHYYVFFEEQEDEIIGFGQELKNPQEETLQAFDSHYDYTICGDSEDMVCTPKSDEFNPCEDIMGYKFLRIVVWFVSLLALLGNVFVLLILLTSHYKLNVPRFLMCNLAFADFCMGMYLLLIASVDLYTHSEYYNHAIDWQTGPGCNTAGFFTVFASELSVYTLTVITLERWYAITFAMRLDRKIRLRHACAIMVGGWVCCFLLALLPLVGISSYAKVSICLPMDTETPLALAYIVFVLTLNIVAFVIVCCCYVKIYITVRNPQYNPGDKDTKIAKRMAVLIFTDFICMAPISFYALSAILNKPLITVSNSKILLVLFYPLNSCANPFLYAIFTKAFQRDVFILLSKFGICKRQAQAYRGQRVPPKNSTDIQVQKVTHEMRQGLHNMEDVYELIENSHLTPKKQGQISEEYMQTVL
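cAMP rise detected as CNG-channel membrane depolarization by fluorescent dye (emission 590 nm), 30 min after compound, following 60 min dye loading containing 100 uM RO 20-1724 at room temperature. Cells: TSHR/CNG HEK 293, with parental CNG HEK 293 as control.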
HEK293 cAMP ctrl: qHTS Assay for Agonists of the Thyroid Stimulating Hormone Receptor: Activators of Intracellular cAMP Concentrations in Parental HEK 293; parental HEK293 CNG cAMP sensor, membrane potential fluorescence; Potency, µM (series often up to 57.1 µM), actives largely listed as activators; 73,000 compounds, 2.5% hits; AID 938, 2007; further: nearly all actives have a fitted effect of over 55% in size
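Parental HEK 293 cells stably expressing a cAMP-gated CNG channel were loaded with membrane potential dye containing 100 uM RO 20-1724 for 60 min. Compound added for 30 min; depolarization read as fluorescence intensity at 590 nm.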
Hits are given with their value; - = inactive; ? = inconclusive; . = not tested or not shown; [ ] = remark or other dose. Unless noted, the call rests on the fitted dose curve; in most records, active means well fitted curve in the direction sought with a large enough effect; inconclusive means small, poorly fitted or top-dose-only effect, or another doubt; inactive means no such curve, though single readings can be large; an effect the other way counts as inactive or inconclusive.

SMILES	Tau filament bind	CRE Fsk mod	ERK AVP inh	TSHR agonist	HEK293 cAMP ctrl
CC(=O)O[C@@H]1CC[C@]2(C)[C@H]3CC[C@]4(C)[C@H](C[C@H]5CCCC[C@@]54C(C)=O)[C@@H]3CC(=O)[C@@]2(O)C1	-	-	.	-	-
Cc1c(CN(C)C)c2c(n1C)C(=O)c1ccc(Br)cc1-2	2.5µM	3.2µM	?	-	-
Cc1ccc(OCCn2c(NC(=O)c3ccco3)nc3ccccc32)cc1	-	-	-	?	15.8µM
COc1ccc(-c2nc3cnc(N4CCNCC4)nc3n(-c3ccccc3)c2=O)cc1	-	?	-	-	-
CCNc1ncc2nc(-c3cccc(C#N)c3)c(=O)n(C)c2n1	-	2µM	-	-	-
O=c1c2ccccc2nc(SCc2nc3ccccc3s2)n1Cc1ccco1	-	-	-	?	?
C=CCOC(=O)C1=C(C)NC(SCC(=O)OCC)=C(C#N)C1c1ccc(O)c(OC)c1 (stereo not given)	-	?	-	-	-
COc1ccc(C(=O)N2CCC3(CCCN(c4ccncc4)C3)CC2)cc1	-	-	?	?	13µM
CN(C)CCNC(=O)c1ccc(-n2c(=O)c(=O)[nH]c3ccccc32)cc1	.	.	.	-	-
CCOC(=O)c1c(NC(=O)Cn2c(C)nc3ccccc32)sc2c1CCC2	-	?	-	25µM	-
Cc1ccc(S(=O)(=O)N2CCN(C)CC2)cc1-c1nnc2c3ccccc3c(C)nn12	-	?	?	4µM	-
S=C(NC1CCCCC1)N1CCC([C@H]2C=NC=N2)CC1	-	-	-	-	-
O=C1C[C@H]2OCC=C3CN4CC[C@@]5(C(=O)O)[C@H](N1)[C@H]2[C@H]3C[C@H]45	-[11.4 µM]	-[7.6 µM]	-[11.5 µM]	-[11.4 µM]	-[11.4 µM]
CC1(C)CNC(=O)c2sc(N3CCCCC3)nc2C1	-	-	-	?	20µM
Cc1cc(N)n2nc(-c3ccccc3)cc2n1	-	-	-	-	-
CCCOC(=O)c1ccc(OCC(O)Cn2c(C)nc3ccccc32)cc1 (stereo not given)	-	-	13µM	?	?
CCCCCCCNS(=O)(=O)c1cccc2c(Cl)cccc12	40µM	?	-	?	?
O=S(=O)(Nc1ccc2c(c1)OCO2)c1ccc(Br)s1	20µM	-	?	-	-
CCCCCCCCC	-	-	-	?	-
CCN(CC)c1ccc2c(c1)CCCN2	25µM	-	-	-[11.4 µM]	-
CCCC[C@@H]1C[C@H]1C(NC(=O)c1cccnc1)c1ccc(-c2ccccc2)cc1 (stereo not given in full)	-	?	-	?	?
CCOC(=O)c1c(C)c(C(=O)Nc2ccc(N(C)C)cc2)c(C)n1CC	16µM	?	?	-[11.4 µM]	-
Cc1cc(C)cc(N(CCC#N)C(=O)CSc2nc3nc(C)cc(C)n3n2)c1	-	6.31µM	-	-	-
CCCOc1ccc2ccccc2c1/C=N/n1c(C)nnc1-n1nc(C)cc1C	-[11.4 µM]	?	-	?	4µM
CC[C@@H]1OC(=O)[C@H](C)[C@H](O[C@@H]2C[C@](C)(OC)[C@H](O)[C@H](C)O2)[C@H](C)[C@H](O[C@@H]2O[C@@H](C)C[C@@H](N(C)C)[C@@H]2O)[C@](C)(O)C[C@H](C)C(=O)[C@H](C)[C@H](O)[C@]1(C)O	-	-	-	?	?
SMILES	Tau filament bind	CRE Fsk mod	ERK AVP inh	TSHR agonist	HEK293 cAMP ctrl
CCc1nc2oc3cc(OC)ccc3c(=O)c2c(=O)n1Cc1ccco1	-	?	-	-	-
Cc1cc(N2CCOCC2)c2c(N)c(C)cc(C)c2n1	16µM	-	-	?	?
Cc1ccc(C(=O)C(C)CN2CCCCC2)cc1 (stereo not given)	.	.	-	.	.
Cc1cccc(C(C)C)c1-n1nnnc1-c1ccccc1	-	-	-	?	20µM
Cc1ccccc1-c1nccc(NCCN2CCOCC2)n1	-	-	-	?	?
CC(=O)OC[C@@H]1O[C@H](CCO/N=C(\C)CCN2CCCCc3nc(C)c(C)cc32)C=C[C@@H]1OC(C)=O	.	.	-[11.5 µM]	-[11.4 µM]	-[11.4 µM]
CC(C)[C@@H](CC(=O)N[C@@H]1CCNC[C@H]1C(=O)N[C@H](CC(=O)N[C@@H](CCC(=O)O)CC(=O)O)Cc1c[nH]c2ccccc12)NC(=O)C[C@H](Cc1c[nH]c2ccccc12)NC(=O)[C@@H]1CCCC[C@H]1N	-	-	.	?	?
CC(C)(CNC(=O)c1cccs1)CNC(=O)c1cccs1	-	-	-	?	32µM
